Measured values as given in PubChem BioAssay (Tox21).
Results filed as inconclusive are left out. A number with no mark means an inactive call. Calls follow the shape of the full dose curve.

Target: 5-hydroxytryptamine receptor 2A (Homo sapiens) (UniProt P28223)
Assay: 5-hydroxytryptamine receptor 2A (HTR2A) small molecule antagonists, cell-based qHTS assay (AID 1963586); also: nearly all actives have a fitted effect of over 45% in size
Conditions: HTR2A-CHO cells, DOI-induced calcium flux, fluorescence; series mostly up to 61.5 µM; activity, negative = inhibition: at the top concentration
How it was run: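 CHO cells stably expressing human HTR2A were plated for 18 h at 37 C, then loaded with calcium dye for 1 h. Compounds were preincubated 5 min at room temperature before DOI (4 nM solution) was added. Kinetic fluorescence was read for 3 min.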
% is scaled to controls: 0 for no effect and ±100 for the full control effect.

5-hydroxytryptamine receptor 2A (Homo sapiens), sequence (P28223 whole entry, looked up): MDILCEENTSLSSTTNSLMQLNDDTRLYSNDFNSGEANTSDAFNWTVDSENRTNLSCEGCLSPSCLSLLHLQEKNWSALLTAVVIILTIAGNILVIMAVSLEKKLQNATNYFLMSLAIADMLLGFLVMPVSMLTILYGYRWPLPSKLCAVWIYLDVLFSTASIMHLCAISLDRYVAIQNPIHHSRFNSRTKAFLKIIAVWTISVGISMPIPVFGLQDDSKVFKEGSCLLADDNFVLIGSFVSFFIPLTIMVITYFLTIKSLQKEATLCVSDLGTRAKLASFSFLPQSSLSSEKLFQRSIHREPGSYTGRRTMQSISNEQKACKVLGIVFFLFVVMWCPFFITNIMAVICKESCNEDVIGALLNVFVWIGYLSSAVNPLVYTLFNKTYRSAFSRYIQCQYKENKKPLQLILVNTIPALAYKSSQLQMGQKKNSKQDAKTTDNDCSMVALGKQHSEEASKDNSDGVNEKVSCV

Structure (SMILES)	activity, negative = inhibition
CC(C)=CCC[C@@](C)(O)[C@H]1CC=C(C)CC1	0.229% [at 28.5 µM]
O=C(O)C[C@H](O)C[C@H](O)/C=C/c1c(C2CC2)nc2ccccc2c1-c1ccc(F)cc1	-9.13% [at 12.7 µM]
Cc1ccc2c(Cl)cc(Cl)c(O)c2n1	13.3% [at 28.5 µM]
C[N+]12CCC(CC1)C(OC(=O)C(O)(c1ccccc1)c1ccccc1)C2 (stereo not given)	18.6% [at 28.5 µM]
Cc1cccc([N+](=O)[O-])c1C(=O)O	-29%
C[N+]1(CC2COC(c3ccccc3)(c3ccccc3)O2)CCCCC1 (stereo not given)	-7.46% [at 12.7 µM]
Cc1ncc(CO)c(C=O)c1O	65.7% [at 28.5 µM]
CC(C)c1ccc(C#N)cc1	-11%
CCOC(=O)[C@H](C)O	-0.69%
O=C(Nc1ccccc1)Nc1ccccc1	-11%
NC(Cc1ccc(Cl)cc1)C(=O)O (stereo not given)	-30.9% [at 0.233 µM]
CCOc1cc([N+](=O)[O-])c(OCC)cc1N1CCOCC1	-15.7%
CO[C@@H]1[C@H](OC(=O)/C=C/C=C/C=C/C=C/C(=O)O)CC[C@]2(CO2)[C@H]1[C@@]1(C)O[C@@H]1CC=C(C)C	0.496%
Cn1c(=O)[nH]c2ncn(C)c2c1=O	10%
Nc1nc(Cl)nc2c1ncn2[C@@H]1O[C@H](CO)[C@@H](O)[C@@H]1F	7.57% [at 28.5 µM]
CC(C)(C)C1=CC(=O)C(C(C)(C)C)=CC1=O	-17.8% [at 28.5 µM]
C=CC(C)(CCC=C(C)C)OC(=O)C(C)C (stereo not given)	-7.72%
Cc1cc(C(=O)O)ccc1[N+](=O)[O-]	1.4%
CC(C)=CCC/C(C)=C/C=N/O	2.07%
O=S1(=O)c2cccc3cccc(c23)N1CCCN1CCN(c2ccc(F)cc2)CC1	-62.9% [at 28.5 µM]
